# In PubChem BioAssay (NCATS):
# Records with an inconclusive call do not appear. The source made the active and inactive calls. Unless noted, the call rests on the fitted dose curve.
# Assays:
# [1] = qHTS drug screen for cell cycle checkpoint inhibitors in PARPi-resistant BRCA-mutant ovarian cancer cell lines. (AID 1963452); settings: PEO1/OlaR viability, CellTiter-Glo luminescence, 96 h; for Z-AUC: stronger effect = lower value; further: potency means the concentration at half of the fitted maximal effect
# Summary of the method: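 PEO1, PEO4 and PEO1/OlaR ovarian cancer cells, 600 per well, exposed 96 h at 37C to a dilution series. Viability read by CellTiter-Glo luminescence, normalized to DMSO and empty wells; activity summarized as Z-AUC.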
# [2] = qHTS for identification of novel therapeutic agents for treatment of microphthalmiaassociated transcription factor (MiT) renal cell carcinoma (RCC) (AID 1963991); settings: CellTiter-Glo, 48 h; for Potency: active = Z-AUC below -0.8 in all three lines; for z-score: stronger effect = lower value; further: potency means the concentration at half of the fitted maximal effect
# Summary of the method: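 Three TFE3-fusion RCC lines (UOK109, UOK124, UOK145), 500 cells/well in complete medium, were treated with MIPE 4.0 compounds for 48 hours at 37 C. Viability was by CellTiter-Glo luminescence, normalized to DMSO (100%) and empty wells (0%); curves fitted over 11 concentrations.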
# 3D7 = assay: qHTS profiling for inhibitors of Plasmodium falciparum proliferation (AID 504749; active means well fitted inhibition curve with a large enough effect;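 further: 0% = DMSO vehicle and full inhibition = artemisinin control; nearly all actives have a fitted effect of over 60% in size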); settings: P. falciparum in erythrocytes, SYBR Green DNA, 72 h; series mostly up to 28.7 µM
# Summary of the method: (§1)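 Readout was DNA-dye fluorescence from lysed cultures, ex 485/em 535 nm. Parasitized red cells had grown 72 h with compound; data scaled between 0.29 uM artemisinin and DMSO wells and corrected using vehicle-only plates.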
# 7G8 = assay: as above; settings: P. falciparum in erythrocytes, SYBR Green DNA, 72 h; series mostly up to 28.7 µM
# Summary of the method: as §1
# AA1029 = assay: as above; settings: P. falciparum in erythrocytes, SYBR Green DNA, 72 h; series mostly up to 28.7 µM
# Summary of the method: as §1
# AS120 = assay: as above; settings: P. falciparum in erythrocytes, SYBR Green DNA, 72 h; series mostly up to 28.7 µM
# Summary of the method: as §1
# ATS189 = assay: as above; settings: P. falciparum in erythrocytes, SYBR Green DNA, 72 h; series mostly up to 28.7 µM
# Summary of the method: as §1
# ATS95 = assay: as above; settings: P. falciparum in erythrocytes, SYBR Green DNA, 72 h; series mostly up to 28.7 µM
# Summary of the method: as §1
# C2A = assay: as above; settings: P. falciparum in erythrocytes, SYBR Green DNA, 72 h; series mostly up to 28.7 µM
# Summary of the method: as §1
# CP185 = assay: as above; settings: P. falciparum in erythrocytes, SYBR Green DNA, 72 h; series mostly up to 28.7 µM
# Summary of the method: as §1
# CP191 = assay: as above; settings: P. falciparum in erythrocytes, SYBR Green DNA, 72 h; series mostly up to 28.7 µM
# Summary of the method: as §1
# CP192 = assay: as above; settings: P. falciparum in erythrocytes, SYBR Green DNA, 72 h; series mostly up to 28.7 µM
# Summary of the method: as §1
# CP194 = assay: as above; settings: P. falciparum in erythrocytes, SYBR Green DNA, 72 h; series mostly up to 28.7 µM
# Summary of the method: as §1
# CP201 = assay: as above; settings: P. falciparum in erythrocytes, SYBR Green DNA, 72 h; series mostly up to 28.7 µM
# Summary of the method: as §1
# CP203 = assay: as above; settings: P. falciparum in erythrocytes, SYBR Green DNA, 72 h; series mostly up to 28.7 µM
# Summary of the method: as §1
# CP211 = assay: as above; settings: P. falciparum in erythrocytes, SYBR Green DNA, 72 h; series mostly up to 28.7 µM
# Summary of the method: as §1
# CP215 = assay: as above; settings: P. falciparum in erythrocytes, SYBR Green DNA, 72 h; series mostly up to 28.7 µM
# Summary of the method: as §1
# [3] = measured here: PEO1 parental Z-AUC
# [4] = TFE3-RCC UOK109 viability, measured here: UOK109 Z-AUC
# [5] = TFE3-RCC viability, measured here: UOK124 Z-AUC
# [6] = TFE3-RCC viability, measured here: UOK145 Z-AUC
smiles,measurement,setting,value
CNC(=O)Nc1ccc(-c2nc(N3CC4CCC(C3)O4)c3cnn(C4CCC5(CC4)OCCO5)c3n2)cc1,Z-AUC,[1],-0.248 (inactive)
same,Z-AUC,[1]; [3],-0.236
same,Z-AUC,[1]; measured here: PEO4 Z-AUC,-1.02
same,Potency,[2]; TFE3-RCC UOK109 viability,41.8 nM (active)
same,z-score,[2]; [4],-1.43
same,z-score,[2]; [5],-1.26
same,z-score,[2]; [6],-2.73
O=C(CN1C(=O)C2(CCCC2)NC[C@H]1c1cc(F)cc(F)c1)Nc1ccc2c(c1)C[C@@]1(C2)C(=O)Nc2ncccc21,Z-AUC,[1],0.0664 (inactive)
same,Z-AUC,[1]; [3],-0.0432
same,Z-AUC,[1]; measured here: PEO4 Z-AUC,0.449
same,z-score,[2]; [4],1.1
same,z-score,[2]; [5],0.765
same,z-score,[2]; [6],1.18
CC(Cc1ccc(O)c(O)c1)(NN)C(=O)O (stereo not given),Z-AUC,[1],1.29 (inactive)
same,Z-AUC,[1]; [3],0.784
same,Z-AUC,[1]; measured here: PEO4 Z-AUC,0.906
same,z-score,[2]; [4],0.533
same,z-score,[2]; [5],0.304
same,z-score,[2]; [6],0.315
C=C[C@@H]1CN2CCC1C[C@H]2[C@H](O)c1ccnc2ccc(OC)cc12 (stereo not given in full),Z-AUC,[1],-0.116 (inactive)
same,Z-AUC,[1]; [3],0.594
same,Z-AUC,[1]; measured here: PEO4 Z-AUC,0.97
same,z-score,[2]; [4],0.232
same,z-score,[2]; [5],0.335
same,z-score,[2]; [6],0.288
Cc1cnc(Nc2ccc(CN3CCOCC3)cc2)nc1Nc1cccc(S(=O)(=O)NC(C)(C)C)c1,Z-AUC,[1],-2.02 (inactive)
same,Z-AUC,[1]; [3],-1.2
same,Z-AUC,[1]; measured here: PEO4 Z-AUC,-1.56
same,Potency,[2]; TFE3-RCC UOK109 viability,4180 nM (active)
same,z-score,[2]; [4],-1.32
same,z-score,[2]; [5],-0.971
same,z-score,[2]; [6],-1.1
C#CCC(Cc1cnc2nc(N)nc(N)c2n1)c1ccc(C(=O)N[C@@H](CCC(=O)O)C(=O)O)cc1 (stereo not given in full),Potency,[1],7.8 nM (active)
same,Z-AUC,[1]; [3],-2.32
same,Z-AUC,[1]; measured here: PEO4 Z-AUC,-1.96
same,Potency,[2]; TFE3-RCC UOK109 viability,132 nM (active)
same,z-score,[2]; [4],-1.2
same,z-score,[2]; [5],-2.51
same,z-score,[2]; [6],-2.95
COc1ccc(Nc2cc(-c3cnc(N)nc3)nc(N3CCOCC3)n2)cn1,Z-AUC,[1],0.44 (inactive)
same,Z-AUC,[1]; [3],-0.145
same,Z-AUC,[1]; measured here: PEO4 Z-AUC,0.339
same,Potency,[2]; TFE3-RCC UOK109 viability,526 nM (active)
same,z-score,[2]; [4],-1.16
same,z-score,[2]; [5],-2.53
same,z-score,[2]; [6],-2.08
Nc1nc2c(c(=O)[nH]1)N(C=O)[C@H](CNc1ccc(C(=O)N[C@@H](CCC(=O)O)C(=O)O)cc1)CN2,Z-AUC,[1],1.12 (inactive)
same,Z-AUC,[1]; [3],1.3
same,Z-AUC,[1]; measured here: PEO4 Z-AUC,1.01
same,Potency,3D7,inactive
same,Potency,7G8,inactive
same,Potency,AA1029,inactive
same,Potency,AS120,inactive
same,Potency,ATS189,inactive
same,Potency,ATS95,inactive
same,Potency,C2A,inactive
same,Potency,CP185,inactive
same,Potency,CP191,inactive
same,Potency,CP192,inactive
same,Potency,CP194,inactive
same,Potency,CP201,inactive
same,Potency,CP203,inactive
same,Potency,CP211,inactive
same,Potency,CP215,inactive
Nc1ccn(C[C@@H](CO)OCP(=O)(O)O)c(=O)n1,Z-AUC,[1],-1.33 (inactive)
same,Z-AUC,[1]; [3],-0.089
same,Z-AUC,[1]; measured here: PEO4 Z-AUC,-0.602
same,z-score,[2]; [4],1.6
same,z-score,[2]; [5],1.03
same,z-score,[2]; [6],1.52
CS(=O)(=O)N1CCc2c(-c3cnc(N)nc3)nc(N3CCOCC3)nc21,Z-AUC,[1],-0.521 (inactive)
same,Z-AUC,[1]; [3],-0.562
same,Z-AUC,[1]; measured here: PEO4 Z-AUC,0.0155
same,Potency,[2]; TFE3-RCC UOK109 viability,93.5 nM (active)
same,z-score,[2]; [4],-2.02
same,z-score,[2]; [5],-1.41
same,z-score,[2]; [6],-1.55
Cn1cc(C[C@@H](N)C(=O)O)c2ccccc21,Z-AUC,[1],0.11 (inactive)
same,Z-AUC,[1]; [3],1.01
same,Z-AUC,[1]; measured here: PEO4 Z-AUC,0.769
same,z-score,[2]; [4],1.28
same,z-score,[2]; [5],1.02
same,z-score,[2]; [6],1.04
N#CNC(=NCCCCCCOc1ccc(Cl)cc1)Nc1ccncc1,Potency,[1],34.7 nM (active)
same,Z-AUC,[1]; [3],-3.38
same,Z-AUC,[1]; measured here: PEO4 Z-AUC,-3.13
same,Potency,[2]; TFE3-RCC UOK109 viability,7430 nM (active)
same,z-score,[2]; [4],-0.809
same,z-score,[2]; [5],-2.82
same,z-score,[2]; [6],-3.43
CCCCCCCN(CC)CCCC(O)c1ccc(NS(C)(=O)=O)cc1 (stereo not given),Z-AUC,[1],1.02 (inactive)
same,Z-AUC,[1]; [3],0.764
same,Z-AUC,[1]; measured here: PEO4 Z-AUC,1.03
same,z-score,[2]; [4],0.349
same,z-score,[2]; [5],-0.246
same,z-score,[2]; [6],0.649
C=C(C)[C@@H]1CC[C@]2(C)CC[C@]3(C)[C@H](CC[C@@H]4[C@@]5(C)CC[C@H](O)C(C)(C)[C@H]5CC[C@]43C)[C@@H]12,Z-AUC,[1],1.12 (inactive)
same,Z-AUC,[1]; [3],0.74
same,Z-AUC,[1]; measured here: PEO4 Z-AUC,1.16
same,z-score,[2]; [4],1.03
same,z-score,[2]; [5],0.631
same,z-score,[2]; [6],0.295
Cc1cc(Nc2ncc3c(n2)N(C)C(=O)N(c2cc(NC(=O)c4cccc(C(F)(F)F)c4)ccc2C)C3)n(C)n1,Z-AUC,[1],-1.62 (inactive)
same,Z-AUC,[1]; [3],-1.69
same,Z-AUC,[1]; measured here: PEO4 Z-AUC,-1.33
same,Potency,[2]; TFE3-RCC UOK109 viability,264 nM (active)
same,z-score,[2]; [4],-1.56
same,z-score,[2]; [5],-1.08
same,z-score,[2]; [6],-2.15
Cn1cc(-c2ccc3ncc(Cc4ccc5ncccc5c4)n3n2)cn1,Z-AUC,[1],0.547 (inactive)
same,Z-AUC,[1]; [3],0.877
same,Z-AUC,[1]; measured here: PEO4 Z-AUC,0.786
same,z-score,[2]; [4],-0.236
same,z-score,[2]; [5],0.125
same,z-score,[2]; [6],-0.113
NC(=O)c1cccc(-c2cccc(OC(=O)NC3CCCCC3)c2)c1,Z-AUC,[1],-0.0721 (inactive)
same,Z-AUC,[1]; [3],0.554
same,Z-AUC,[1]; measured here: PEO4 Z-AUC,-0.318
same,z-score,[2]; [4],0.801
same,z-score,[2]; [5],0.852
same,z-score,[2]; [6],0.744
CC(C)C[C@H](NC(=O)[C@@H](NC(=O)c1cccc(-c2ccccc2)n1)[C@@H](C)O)B(O)O,Potency,[1],60.1 nM (active)
same,Z-AUC,[1]; [3],-2.93
same,Z-AUC,[1]; measured here: PEO4 Z-AUC,-3.51
same,Potency,[2]; TFE3-RCC UOK109 viability,469 nM (active)
same,z-score,[2]; [4],-1.47
same,z-score,[2]; [5],-3.68
same,z-score,[2]; [6],-3.39
CC(C)C[C@H](NC(=O)CNC(=O)c1cc(Cl)ccc1Cl)B1OC(=O)CC(CC(=O)O)(C(=O)O)O1 (stereo not given in full),Potency,[1],43.6 nM (active)
same,Z-AUC,[1]; [3],-3.29
same,Z-AUC,[1]; measured here: PEO4 Z-AUC,-3.23
same,Potency,[2]; TFE3-RCC UOK109 viability,83.3 nM (active)
same,z-score,[2]; [4],-1.14
same,z-score,[2]; [5],-3.62
same,z-score,[2]; [6],-2.91
